# Laboratory results: PubChem BioAssay AID1650 (Southern Research Specialized Biocontainment Screening …, 2009)
# Potency and affinity values are given separately. Calls of active or inactive are those of the source. How the calls were made is not given here.
# Test: host cell cytotoxicity of antiviral hits, dose response, cytotoxicity control for West Nile virus antiviral project, secondary assay (AID 1650)
# Conditions: Mammalian host cell viability, cytotoxicity counter-screen; series mostly up to 10 µM; viability: at the top concentration
row,SMILES,viability
1,COC(=O)C1(O)CC(C(C)C)=NN1C(=O)c1ccc(Cl)cc1 (stereo not given),95.5% [at 20 µM] (inactive)
2,CN1C2CCC1/C(=C\c1ccccc1)C(=O)/C2=C\c1ccccc1,71.7% (inactive)
3,CN(C)CC(O)COc1ccc(C(C)(C)c2ccc(OCC(O)CN(C)C)cc2)cc1 (stereo not given),89.6% (inactive)
4,O=C(COc1ccc(Cl)cc1)NCCSCc1cccc(Cl)c1,90.4% [at 20 µM] (inactive)
5,CCc1ccc2nc(N(CCCN(C)C)C(=O)c3ccc(S(=O)(=O)N4CCCc5ccccc54)cc3)sc2c1,82.3% (inactive)
6,Cc1ccc2oc(=O)c3cc(C(=O)NCCCN4CC(C)CC(C)C4)sc3c2c1 (stereo not given),71.7% [at 20 µM] (inactive)
7,CCOC(=O)C1(Cc2ccccc2C(F)(F)F)CCN(C2CCN(C(C)C)CC2)CC1,72.2% [at 20 µM] (inactive)
8,CC(=O)OCCCNc1cc(Sc2ccc(C)cc2)c2nonc2c1[N+](=O)[O-],87% (inactive)
9,CN(C)CCNc1ncnc2c1sc1nc(-c3ccccc3)c3c(c12)CCCC3,78.4% (inactive)
10,CC(NC(=O)/C=C/c1cnc2ccccc2n1)C12CC3CC(CC(C3)C1)C2 (stereo not given),78.4% (inactive)
11,O=[N+]([O-])c1nn(-c2ccccc2)n(O)c1=NC1CCN(Cc2ccccc2)CC1,83.1% [at 20 µM] (inactive)
12,Cc1cc(C)c(NC(=O)Cn2nnc(C(=O)Nc3ccc(F)cc3F)c2N)c(C)c1,88.5% [at 20 µM] (inactive)
13,CCOC(=O)C1(Cc2cccc(OC)c2)CCCN(C(=O)c2ccccc2C)C1 (stereo not given),80.7% (inactive)
14,CN1CCN(CCNC(=O)c2ccc3nc(-c4ccc(F)cc4)c(-c4ccc(F)cc4)nc3c2)CC1,86.1% (inactive)
15,CCN(CC)CCOC(=O)c1ccc(NC(=O)CCCN2C(=O)S/C(=C/c3ccc(OC)cc3)C2=S)cc1,78.4% [at 20 µM] (inactive)
16,CN(C)CCNC=C(C(=O)Nc1ccc(Cl)cc1Cl)C(=O)Nc1ccc(Cl)cc1Cl,80.2% [at 20 µM] (inactive)
17,O=C(NCCCn1ccnc1)c1cc2nc(-c3ccc(Br)cc3)cc(C(F)(F)F)n2n1,72.6% (inactive)
18,COc1ccc(C2c3[nH]c4ccccc4c3CCN2C(=O)c2cc3ncccn3n2)c(F)c1 (stereo not given),85% (inactive)
19,Cc1cccc(OCC(O)Cn2c(=N)n(CCN3CCCCC3)c3ccccc32)c1 (stereo not given),70.1% [at 20 µM] (inactive)
20,CN(C)CCNS(=O)(=O)c1ccc(N2CCN(c3ccc(F)cc3)CC2)c([N+](=O)[O-])c1,79.6% (inactive)

row,SMILES,viability
1,N#Cc1ccc(-c2ccc(F)cc2)nc1Oc1ccc(Cl)c(Cl)c1,79.6% (inactive)
2,CCCN(CC(=O)Nc1cccc(Br)c1)CC(=O)Nc1ccc(F)c(F)c1F,84.9% (inactive)
3,CCc1nn(CC(=O)NC2CCN(Cc3ccccc3)CC2)c(=O)c2cc3cc(F)ccc3n12,81.2% [at 20 µM] (inactive)
4,CCN(CC)CCNC(=O)C1CCN(S(=O)(=O)c2c(C)noc2/C=C/c2ccccc2F)CC1,84.3% (inactive)
5,CCCc1nc([N+](=O)[O-])c(S(=O)(=O)c2ccccc2)n1CC(C)C,92.9% [at 20 µM] (inactive)
6,O=C(CSCc1ccc(Cl)cc1)Nc1ccc2c(c1)OCCO2,94.9% [at 20 µM] (inactive)
7,CCN(CC)CCCNC(=S)N1CCN(c2nc(-c3ccccc3)cs2)CC1,86.9% (inactive)
8,COC(=O)c1ccc(NC(=O)CC2C(=O)N(C)C(=S)N2Cc2ccc(S(N)(=O)=O)cc2)cc1 (stereo not given),90.1% (inactive)
9,CC(C)Cc1nc2oc3c(NCCCN4CCOCC4)ncnc3c2c2c1CCC2,80.2% (inactive)
10,CCN(CC)S(=O)(=O)c1ccc(NC(=O)Cn2cnc3ccccc3c2=O)cc1,92.4% (inactive)
11,CCc1ccc(NC(=O)CSc2nc3ccccc3c(=O)n2CCCC(=O)NCCCN2CCOCC2)cc1,86.5% [at 20 µM] (inactive)
12,CCCCCCn1c(SCC(=O)Nc2cc(C)on2)nc2ccccc2c1=O,71.4% (inactive)
13,Cc1ccc(NC(=S)N(CCCN2CCCC2)Cc2cccn2Cc2ccc(Cl)cc2)cc1C,86.5% (inactive)
14,CCC(C)c1ccccc1NC(=O)COC(=O)c1ccc2[nH]c3c(c2c1)CCCC3 (stereo not given),72% (inactive)
15,CC(C)c1ccc(/C=C/C(=O)Nc2ccc(CN3CCOCC3)cc2)cc1,78.1% [at 20 µM] (inactive)
16,Cc1ccc(NC2=C/C(=N/S(=O)(=O)c3cccs3)c3ccccc3C2=O)cc1,78.3% [at 20 µM] (inactive)
17,Cc1ccccc1CN(CC(=O)Nc1cccc([N+](=O)[O-])c1)S(=O)(=O)c1ccc(Cl)cc1,80.2% (inactive)
18,CCOC(=O)c1c(CSCc2ccccc2)oc2ccc(O)c(CN(C)C)c12,81.7% [at 20 µM] (inactive)
19,CCn1ncc(CN2CCC(C(=O)Nc3cccc(-c4cccc(F)c4)c3)CC2)c1C,82.2% (inactive)
20,CN(C)CCCN(C(=O)c1ccco1)c1nc2ccc(Cl)cc2s1,83.3% (inactive)
